We go through ten compounds from PubChem BioAssay (NCI).

Test [1] in a line: NCI Yeast Anticancer Drug Screen. Data for the rad50 strain (AID 155).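 Also: 0% = growth of vehicle-only cultures of the same strain.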 To be noted: S. cerevisiae rad50 strain growth inhibition, hits give high values. A digest of the protocol:
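Relative growth inhibition (compound vs vehicle) was measured in yeast with a defined repair-gene alteration.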

Test [2] can be described thus: NCI Yeast Anticancer Drug Screen. Data for the mec2-1 strain (AID 157). To be noted: S. cerevisiae mec2-1 strain, hits give high values. A digest of the protocol: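 Cells of the genetically defined mec2-1 yeast strain are incubated with test compound. Inhibition of growth is calculated against vehicle-treated controls.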
Test [3] is described as follows: NCI Yeast Anticancer Drug Screen. Data for the sgs1 mgt1 strain (AID 161).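 Also: 0% = growth of cultures given vehicle only.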 To be noted: S. cerevisiae sgs1 mgt1 strain, hits give high values. The essentials:
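Test agents were incubated with a DNA-repair-mutant yeast strain. Growth was then read and compared against vehicle-treated controls.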

A short description of test [4]: NCI Yeast Anticancer Drug Screen. Data for the cln2 rad14 strain (AID 165).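 Also: 0% = growth equal to vehicle treated cultures.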 To be noted: S. cerevisiae cln2 rad14 strain, hits give high values. A digest of the protocol:
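The screen exposed genetically defined yeast (cln2 rad14) to test compounds and scored growth inhibition relative to vehicle-treated controls.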

The nature of test [5]: NCI Yeast Anticancer Drug Screen. Data for the bub3 strain (AID 167). To be noted: S. cerevisiae bub3 mutant strain, hits give high values. The essentials:
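Screening used yeast with an engineered genetic alteration affecting cell cycle control. Compound-exposed cultures were compared with vehicle cultures, and reduced growth was taken as inhibition.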

Test [6] is described as follows: NCI Yeast Anticancer Drug Screen. Data for the mlh1 rad18 strain (AID 175). To be noted: S. cerevisiae mlh1 rad18 strain growth inhibition, hits give high values. The essentials:
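Compound-treated yeast growth, normalised to vehicle controls. Strain bears defined DNA repair mutations.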

Setting [7] is: at 5.0 µM (retest, dose inferred, filed as 0.5).
The mark [8] stands for this setting: at 50.0 µM (retest, dose inferred, filed as 5.0).

Each structure is given as a SMILES string. The panel holds about 79,000 compounds, 15% with a hit somewhere; the sample as a whole holds those more often. A number with no mark means an inactive call. Active and inactive are the calls of the source. Rule as the data show it: active = growth inhibition above about 70%; inactive = the rest.

As for `CCCCCCCCC1CCNCC1`, the growth inhibition in test [1] (setting [7]) is 39%; in test [1] (setting [8]) it was 28%; in test [1] (at 50.0 µM) it was 85.5% (active); in test [2] (setting [7]), -6%; in test [2] (setting [8]), 47%; in test [2] (at 50.0 µM), 87.7% (active). In addition, the growth inhibition in test [3] (setting [7]) was 26%; in test [3] (setting [8]), 71% (active); in test [3] (at 50.0 µM), 92.2% (active); in test [4] (setting [7]) it was 33%; in test [4] (setting [8]), 38%; in test [4] (at 50.0 µM), 72.5% (active). The growth inhibition in test [5] (setting [7]) is 36%; in test [5] (setting [8]) it was 62%; in test [5] (at 50.0 µM), 90.3% (active); in test [6] (setting [7]), 20%; in test [6] (setting [8]), 23%; in test [6] (at 50.0 µM), 89.8% (active).

Regarding `O=C(Oc1cccc2cccnc12)c1ccccc1`, the growth inhibition in test [1] (setting [7]) was 4%; in test [1] (setting [8]), 97% (active); in test [1] (at 50.0 µM), 96.4% (active); in test [2] (setting [7]), -22%; in test [2] (setting [8]) it was 98% (active); in test [2] (at 50.0 µM), 97% (active). In addition, the growth inhibition in test [3] (setting [7]) is -4%; in test [3] (setting [8]), 97% (active); in test [3] (at 50.0 µM) it was 93.6% (active); in test [4] (setting [7]), 2%; in test [4] (setting [8]), 85% (active); in test [4] (at 50.0 µM), 91.2% (active). The growth inhibition in test [5] (setting [7]) was 28%; in test [5] (setting [8]), 99% (active); in test [5] (at 50.0 µM), 98% (active); in test [6] (setting [7]) it was 7%; in test [6] (setting [8]) it was 98% (active); in test [6] (at 50.0 µM), 95.2% (active).

As to `Cc1ccc(SSCCCCCS(=O)O)cc1`, the growth inhibition was 1% in test [1] (setting [7]); 24% in test [1] (setting [8]); 49.5% in test [1] (at 50.0 µM); 4% in test [2] (setting [7]); 60% in test [2] (setting [8]); 23.1% in test [2] (at 50.0 µM). Moreover, the growth inhibition is 3% in test [3] (setting [7]); 54% in test [3] (setting [8]); 42.9% in test [3] (at 50.0 µM); -5% in test [4] (setting [7]); 34% in test [4] (setting [8]); 58% in test [4] (at 50.0 µM). In addition, the growth inhibition in test [5] (setting [7]) was 10%; in test [5] (setting [8]), 88% (active); in test [5] (at 50.0 µM) it was 84.4% (active); in test [6] (setting [7]), 6%; in test [6] (setting [8]) it was 49%; in test [6] (at 50.0 µM), 77.5% (active).

As for `CC(C)(C)c1cc(C(O)(C(F)(F)F)C(F)(F)F)c(S)c(C(O)(C(F)(F)F)C(F)(F)F)c1`, the growth inhibition in test [1] (setting [7]) was 8%; in test [1] (setting [8]), 98% (active); in test [1] (at 50.0 µM), 98.8% (active); in test [2] (setting [7]) it was -6%; in test [2] (setting [8]), 99% (active); in test [2] (at 50.0 µM), 99.3% (active). The growth inhibition was 9% in test [3] (setting [7]); 98% (active) in test [3] (setting [8]); 98.8% (active) in test [3] (at 50.0 µM); 16% in test [4] (setting [7]); 98% (active) in test [4] (setting [8]); 99% (active) in test [4] (at 50.0 µM). In addition, the growth inhibition in test [5] (setting [7]) is 7%; in test [5] (setting [8]), 97% (active); in test [5] (at 50.0 µM) it was 99% (active); in test [6] (setting [7]) it was 4%; in test [6] (setting [8]), 95% (active); in test [6] (at 50.0 µM), 99% (active).

For the compound `CCCc1cc(=O)oc2c3c(c4c(c12)OC(C)(C)C=C4)O[C@@H](C)[C@H](C)[C@H]3O`, the growth inhibition in test [1] (setting [7]) is -1%; in test [1] (setting [8]), 91% (active); in test [1] (at 50.0 µM), 96.7% (active); in test [2] (setting [7]), 0%; in test [2] (setting [8]), 94% (active); in test [2] (at 50.0 µM), 94.8% (active). For the same compound, the growth inhibition in test [3] (setting [7]) was 11%; in test [3] (setting [8]) it was 95% (active); in test [3] (at 50.0 µM) it was 51.8%; in test [4] (setting [7]) it was 2%; in test [4] (setting [8]), 93% (active); in test [4] (at 50.0 µM), 92.4% (active). The growth inhibition in test [5] (setting [7]) was -2%; in test [5] (setting [8]) it was 94% (active); in test [5] (at 50.0 µM), 96.5% (active); in test [6] (setting [7]), 1%; in test [6] (setting [8]), 93% (active); in test [6] (at 50.0 µM) it was 95.1% (active).

`CNc1ccc2c(c1)c1ccccc1n2C`: the growth inhibition in test [1] (setting [7]) was 11%; in test [1] (setting [8]) it was 26%; in test [1] (at 50.0 µM) it was 71.3% (active); in test [2] (setting [7]), 2%; in test [2] (setting [8]), -67%; in test [2] (at 50.0 µM), 4.2%. Also, the growth inhibition is 3% in test [3] (setting [7]); 21% in test [3] (setting [8]); 40.1% in test [3] (at 50.0 µM); -1% in test [4] (setting [7]); -1% in test [4] (setting [8]); 65.5% in test [4] (at 50.0 µM). Further, the growth inhibition was -1% in test [5] (setting [7]); 35% in test [5] (setting [8]); 74.5% (active) in test [5] (at 50.0 µM); 14% in test [6] (setting [7]); 34% in test [6] (setting [8]); 52% in test [6] (at 50.0 µM).

As to `Cc1cc(NS(=O)(=O)c2ccc(Nc3c4ccccc4nc4c(C(=O)NC(CO)(CO)CO)cccc34)cc2)no1`, the growth inhibition in test [1] (setting [7]) was -1%; in test [1] (setting [8]) it was 17%; in test [1] (at 50.0 µM), 75.2% (active); in test [2] (setting [7]), -5%; in test [2] (setting [8]), -10%; in test [2] (at 50.0 µM), 23.9%. Also, the growth inhibition in test [3] (setting [7]) was -1%; in test [3] (setting [8]), -3%; in test [3] (at 50.0 µM), -1.6%; in test [4] (setting [7]), -21%; in test [4] (setting [8]), 17%; in test [4] (at 50.0 µM), 71.5% (active). Moreover, the growth inhibition in test [5] (setting [7]) is 0%; in test [5] (setting [8]) it was -6%; in test [5] (at 50.0 µM), 6.25%; in test [6] (setting [7]), -2%; in test [6] (setting [8]), 19%; in test [6] (at 50.0 µM), 74% (active).

As for `CNC(=O)OC(C)CN1c2ccccc2Sc2ccccc21` (stereo not given), the growth inhibition in test [1] (setting [7]) was -10%; in test [1] (setting [8]), 97% (active); in test [1] (at 50.0 µM), 90.2% (active); in test [2] (setting [7]), -21%; in test [2] (setting [8]) it was 98% (active); in test [2] (at 50.0 µM), 92.2% (active). Besides, the growth inhibition in test [3] (setting [7]) is 5%; in test [3] (setting [8]), 96% (active); in test [3] (at 50.0 µM), 93.1% (active); in test [4] (setting [7]) it was -1%; in test [4] (setting [8]), 93% (active); in test [4] (at 50.0 µM) it was 90.3% (active). Further, the growth inhibition is 1% in test [5] (setting [7]); 98% (active) in test [5] (setting [8]); 91.7% (active) in test [5] (at 50.0 µM); -11% in test [6] (setting [7]); 98% (active) in test [6] (setting [8]); 91.4% (active) in test [6] (at 50.0 µM).

As to `CCCCCCCCCC(=O)NN=C(C)C`, the growth inhibition in test [1] (setting [7]) was -129%; in test [1] (setting [8]), 54%; in test [1] (at 50.0 µM), 93.1% (active); in test [2] (setting [7]) it was -49%; in test [2] (setting [8]), 45%; in test [2] (at 50.0 µM) it was 83.2% (active). Also, the growth inhibition in test [3] (setting [7]) was -59%; in test [3] (setting [8]) it was 75% (active); in test [3] (at 50.0 µM), -2.75%; in test [4] (setting [7]), -67%; in test [4] (setting [8]) it was 81% (active); in test [4] (at 50.0 µM) it was 88.2% (active). For the same compound, the growth inhibition is -72% in test [5] (setting [7]); 41% in test [5] (setting [8]); 88% (active) in test [5] (at 50.0 µM); -131% in test [6] (setting [7]); 46% in test [6] (setting [8]); 90.8% (active) in test [6] (at 50.0 µM).

Regarding `NNc1cc([N+](=O)[O-])ccc1Cl`, the growth inhibition in test [1] (setting [7]) is 5%; in test [1] (setting [8]), 93% (active); in test [1] (at 50.0 µM) it was 88.5% (active); in test [2] (setting [7]), 6%; in test [2] (setting [8]), 68%; in test [2] (at 50.0 µM), 91.2% (active). The growth inhibition in test [3] (setting [7]) was -8%; in test [3] (setting [8]), 84% (active); in test [3] (at 50.0 µM) it was 90.8% (active); in test [4] (setting [7]), 4%; in test [4] (setting [8]), 38%; in test [4] (at 50.0 µM) it was 68%. The growth inhibition in test [5] (setting [7]) was 24%; in test [5] (setting [8]), 94% (active); in test [5] (at 50.0 µM), 95.1% (active); in test [6] (setting [7]), -20%; in test [6] (setting [8]), 95% (active); in test [6] (at 50.0 µM), 98.5% (active).
